Measurements: paper PMC4336329 (PLoS ONE, 2015)
Screen size: about 310,000 compounds; about 2,200 (0.71%) showed an effect of 50% or more. The effect is printed as a negative number. The full list was thinned out, with strong results kept by preference.

Target: human ether-à-go-go-related gene (hERG) potassium channel (human, UniProt Q12809)
Experiment: primary screen, population patch clamp on CHO cells stably expressing hERG; higher = less effect of the substance

Sequence of human ether-à-go-go-related gene (hERG) potassium channel (Q12809 whole entry, looked up): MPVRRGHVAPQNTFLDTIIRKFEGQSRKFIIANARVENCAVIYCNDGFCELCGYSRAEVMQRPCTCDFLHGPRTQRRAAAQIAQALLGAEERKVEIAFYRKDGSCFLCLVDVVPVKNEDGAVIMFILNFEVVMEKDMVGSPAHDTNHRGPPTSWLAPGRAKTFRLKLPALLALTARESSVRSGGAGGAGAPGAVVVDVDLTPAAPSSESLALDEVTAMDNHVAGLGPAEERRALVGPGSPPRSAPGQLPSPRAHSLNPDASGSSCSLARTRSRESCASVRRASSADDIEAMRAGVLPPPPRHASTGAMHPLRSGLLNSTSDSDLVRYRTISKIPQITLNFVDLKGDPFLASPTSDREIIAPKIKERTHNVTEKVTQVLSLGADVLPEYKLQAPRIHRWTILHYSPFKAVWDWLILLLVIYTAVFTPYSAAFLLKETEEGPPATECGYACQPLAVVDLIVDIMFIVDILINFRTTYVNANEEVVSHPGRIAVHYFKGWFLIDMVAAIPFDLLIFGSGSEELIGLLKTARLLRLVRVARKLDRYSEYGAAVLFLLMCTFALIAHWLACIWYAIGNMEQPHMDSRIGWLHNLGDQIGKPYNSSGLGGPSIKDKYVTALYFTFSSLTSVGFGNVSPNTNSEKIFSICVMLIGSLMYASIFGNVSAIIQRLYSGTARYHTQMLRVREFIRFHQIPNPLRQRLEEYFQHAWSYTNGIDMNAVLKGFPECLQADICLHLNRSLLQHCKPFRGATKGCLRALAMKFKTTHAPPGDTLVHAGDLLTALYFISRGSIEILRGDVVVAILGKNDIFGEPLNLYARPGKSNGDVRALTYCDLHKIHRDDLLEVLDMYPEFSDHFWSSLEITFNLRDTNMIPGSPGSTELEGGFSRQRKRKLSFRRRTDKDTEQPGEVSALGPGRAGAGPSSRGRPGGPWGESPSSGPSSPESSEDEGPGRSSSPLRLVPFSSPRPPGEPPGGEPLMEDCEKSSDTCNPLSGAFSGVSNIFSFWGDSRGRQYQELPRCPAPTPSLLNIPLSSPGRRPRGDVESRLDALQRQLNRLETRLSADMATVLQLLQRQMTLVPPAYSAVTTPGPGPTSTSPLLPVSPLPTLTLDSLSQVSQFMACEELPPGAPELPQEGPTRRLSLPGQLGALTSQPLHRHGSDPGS

Point of comparison: `O=C(c1cc2ccccc2oc1=O)N1CCN(C(=O)C2CCCO2)CC1` (stereo not shown), “hERG current change (%, negative = inhibition) at 1uM” value 4.25%. Against it:
- COc1ccc(NC(=S)N(CCc2ccc(OC)c(OC)c2)Cc2ccccn2)cc1 — lower, 0.952%
- CCOC(=O)c1ccc(CNCc2ccc(C)cc2)cc1 — lower, -1.83%
- COc1ccc(S(=O)(=O)N2CCCC2CNC(=O)C(=O)Nc2ccc(C)cc2)cc1 (stereo not shown) — lower, -0.606%
- COc1cc(CCC(=O)OCC(=O)Nc2ccc(C)cc2Cl)cc(OC)c1OC — higher, 15.1%
- CCn1ncc(NC(=O)Nc2cccc(C(F)(F)F)c2)c1C(N)=O — higher, 5.39%
- Cc1cc(C(=O)NC2CCCCC2)on1 — higher, 10.2%
- CN(C)c1cccc(C(=O)Nc2nc3ccccc3[nH]2)c1 — higher, 14.7%
- Fc1ccc(CN2CCCCCCC2)c(F)c1 — higher, 14.2%
- O=C(N/C(=C\c1ccc([N+](=O)[O-])cc1)C(=O)N1CCOCC1)c1cccc(Br)c1 — lower, -79%
- O=C(N/C(=C\c1ccc(Cl)cc1)C(=O)N1CCOCC1)c1ccc([N+](=O)[O-])cc1 — lower, -88.2%
- O=C(N/C(=C\c1ccc(Br)cc1)C(=O)N1CCOCC1)c1ccc([N+](=O)[O-])cc1 — lower, -81.6%
- O=C(N/C(=C\c1ccccc1Cl)C(=O)N1CCOCC1)c1ccc([N+](=O)[O-])cc1 — lower, -31.6%
- O=C(N/C(=C/c1cccc([N+](=O)[O-])c1)C(=O)N1CCOCC1)c1ccc(Br)cc1 — lower, -19.6%
- COc1ccc(C(=O)N/C(=C\c2ccccc2)C(=O)N2CCOCC2)cc1 — higher, 9.79%
- Cc1ccc(C(=O)N/C(=C/c2ccc(Cl)cc2)C(=O)N2CCOCC2)cc1 — lower, -9.41%
- COc1ccc(/C=C(\NC(=O)c2ccc([N+](=O)[O-])cc2)C(=O)N2CCOCC2)cc1 — lower, -54.9%
- O=C(N/C(=C\c1ccccc1)C(=O)N1CCOCC1)c1cccc(Br)c1 — higher, 18.8%
- O=C(N/C(=C\c1cccc([N+](=O)[O-])c1)C(=O)N1CCOCC1)c1cccc(Br)c1 — higher, 7.37%
- COc1ccc(/C=C(/NC(=O)c2ccc(Br)cc2)C(=O)N2CCOCC2)cc1 — higher, 7.06%
- O=C(N/C(=C/c1ccccc1)C(=O)N1CCOCC1)c1ccc([N+](=O)[O-])cc1 — lower, -19.6%
- O=C(Nc1cc(Cl)ccc1N1CCOCC1)c1cc2ccccc2o1 — higher, 8.14%
- Cc1c(Br)c([N+](=O)[O-])nn1C(C)C(=O)NCc1cccnc1 (stereo not shown) — lower, -7.67%
- O=C(O)COc1ccccc1 — higher, 14.1%
- O=C(Nc1ccc2c(c1)C(=O)OC2)c1ccc(Cl)cc1Cl — lower, 3.09%
- Cc1ccccc1N(C(=O)Cc1cccs1)C(C(=O)NC1CCCCC1)c1cn(C)nc1C (stereo not shown) — lower, -0.242%
- CCCCCCN1C2=NCCCN2c2ccccc21.Cl — lower, -73.7%
- c1ccc([C@H]2CN3C(=N2)Sc2ccccc23)cc1 — higher, 11%
- CCCN1C2=NCCCN2c2ccccc21.Cl — higher, 7.07%
- CCCCN1C2=NC(c3ccccc3)CN2c2ccccc21.Cl (stereo not shown) — lower, -50.5%
- Br.CCCCCN1C2=NCCN2c2ccccc21 — lower, -58.9%
- CCCCCCN1C2=NCCN2c2ccccc21.Cl — lower, -82.3%
- CCCCCCCN1C2=NCCCN2c2ccccc21.Cl — lower, -21.6%
- Br.CC(C)(C)C(=O)CN1C2=NCCN2c2ccccc21 — lower, 2.72%
- Br.CCCCN1C2=NCCCN2c2ccccc21 — lower, -6.43%
- O=C(CNC(=O)C12CC3CC(CC(C3)C1)C2)NC1=NCCS1 — higher, 12.3%
- COc1ccc(O)c(C2(O)C(=O)c3ccccc3C2=O)c1 — higher, 14.2%
- COc1cccc(NC(=O)Nc2nnc(-c3ccccc3SCc3ccccc3)s2)c1 — lower, 2.04%
- O=C(Nc1c2c(nn1-c1ccc([N+](=O)[O-])cc1)CS(=O)(=O)C2)c1ccco1 — lower, -24.1%
- O=C(CCN1CCN(Cc2ccccc2)CC1)Nc1cccc(Cl)c1 — lower, -45%
- CCCOc1ccc(C2C(C(=O)c3ccc(C)o3)=C(O)C(=O)N2Cc2ccco2)cc1OCC (stereo not shown) — higher, 14.9%
- COc1ccccc1N1CCN(C(=O)C(OC(C)=O)c2ccccc2)CC1 (stereo not shown) — higher, 11.8%
- CCCCN(CC)CCNC(=O)c1cc2c(=O)[nH]c3ccccc3c2n1C — higher, 11.5%
